# Bioassay records: PubChem, National Center for Advancing Translational Sciences (NCATS)
# 12-hLO inh – 12-hLO (ALOX12) enzyme inhibition | purified 12-hLO, xylenol orange hydroperoxide absorbance | P18054 | Potency, µM (titrated, usually from 57.1 µM), for the others: at the top dose activity change, negative = inhibition, hits mostly inhibitors | 150,000 compounds, 0.12% hits; also: potency is read from the fitted curve at half-maximal effect; nearly all actives have a fitted effect of over 55% in size
#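 Purified human 12hLO (150 nM final) was preincubated with compounds for 15 min at room temperature in 25 mM Hepes pH 7.0, 0.01% Triton X-100, then reacted with 40 uM arachidonic acid for 30 min. Hydroperoxide was detected with ferrous iron/xylenol orange.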
# PNC assembly inh – inhibitors of perinucleolar compartment assembly; activity change (PNC), negative = inhibition, % at 10 µM; 140,000 compounds, 3.1% hits; PC3M PTB-GFP, PNC prevalence imaging, 16 h; active compounds read low; AID 2417;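 active = readout at or below -70, meaning at least 70% loss of cells showing the perinucleolar compartment, a nuclear body marking cancer cells; inconclusive = readout between -30 and a set limit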;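 also: plate controls were DMSO wells for no effect and camptothecin positive control wells for full effect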
#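 Compounds are pinned in duplicate onto adhered PC3M cells stably expressing GFP-tagged PTB and incubated 16 h at 37 C. Cells are then fixed, nuclei stained with Hoechst, and PNC-positive cells counted.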
# GLA inh pH 4.5 – inhibitors of human alpha-galactosidase A at pH 4.5; P06280; 230,000 tested, under 10 active; purified enzyme, 4-MU-alpha-Gal fluorescence, pH 4.5; activity change, negative = inhibition, % at 105 µM;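 also: 0% = full activity with enzyme and -100% = basal without enzyme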
# Target sequence (P06280 whole entry, looked up): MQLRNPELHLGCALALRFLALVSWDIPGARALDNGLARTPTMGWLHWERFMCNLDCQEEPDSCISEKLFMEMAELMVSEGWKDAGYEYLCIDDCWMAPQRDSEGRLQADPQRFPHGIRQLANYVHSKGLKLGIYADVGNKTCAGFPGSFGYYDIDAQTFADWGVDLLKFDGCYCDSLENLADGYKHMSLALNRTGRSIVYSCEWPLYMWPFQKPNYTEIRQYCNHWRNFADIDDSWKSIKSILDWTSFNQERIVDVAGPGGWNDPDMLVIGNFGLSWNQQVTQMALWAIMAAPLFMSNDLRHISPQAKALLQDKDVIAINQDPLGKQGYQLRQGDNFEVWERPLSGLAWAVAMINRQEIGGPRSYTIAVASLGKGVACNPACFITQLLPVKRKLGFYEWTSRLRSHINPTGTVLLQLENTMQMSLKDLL
# GLA spleen mod – inhibitors or activators of human alpha-galactosidase in spleen homogenate; 240,000 compounds, 0.008% hits; P06280; Potency, µM (titrated, usually from 80 µM), inactives show at the highest dose activity change, negative = inhibition, usual class: inhibitors; human spleen homogenate, 4MU-alpha-Gal fluorescence, 40 min;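 also: potency is read from the fitted curve at half-maximal effect; 0% = enzyme with vehicle and -100% = no enzyme basal signal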
#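 Human spleen homogenate (1 ug) was the enzyme source, with 4-methylumbelliferyl-alpha-D-galactopyranoside (1 mM final) in pH 5.0 citrate buffer with 0.01% Tween-20. Compounds were titrated; after 40 min at 37C, NaOH/glycine stop, 4-MU fluorescence read; AC50 from Hill fits.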
# ALDH1A1 inh – inhibitors of human aldehyde dehydrogenase 1A1; P00352; Purified ALDH1A1, NADH fluorescence, propionaldehyde substrate; Potency, µM (series often up to 75.3 µM), for the others: at the top dose activity, negative = inhibition, usual class: inhibitors; 220,000 compounds, 7.3% hits; AID 1030; active = well fitted inhibition curve with a large enough effect, not every such curve was filed as active; inconclusive = small, poorly fitted or top-dose-only effect, or another doubt; inactive = no such curve, though single readings can be large or run the other way;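 also: potency is read from the fitted curve at half-maximal effect; plate controls were no enzyme wells and a reference inhibitor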
# HPGD inh – inhibitors of human 15-hydroxyprostaglandin dehydrogenase (HPGD); Potency, µM, inactives show at the highest dose activity change, negative = inhibition, actives largely listed as inhibitors; 150,000 compounds, 4.3% hits; purified HPGD, NADH fluorescence kinetic, PGE2 substrate; active = well fitted inhibition curve with a large enough effect, not every such curve was filed as active; inconclusive = small, poorly fitted or top-dose-only effect, or another doubt; inactive = no such curve, though single readings can be large or run the other way; also: potency is read from the fitted curve at half-maximal effect
#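 NADH formation kinetics: reaction with 30 uM PGE2 and 1 mM NAD+ (final), 20 nM enzyme, Tris-HCl pH 8 with Tween 20, after 15 min compound preincubation at room temperature. Fluorescence change, last versus first of five reads.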
# Starred values were filed as active, the others as inactive; ? = inconclusive; / = no result given; [ ] = remark or other dose. Hits are enriched below; roughly 10% of the tested compounds scored in any of these assays. Unless noted, calls follow the shape of the dose curve; as a rule, active = well fitted curve in the direction sought with a large enough effect; inconclusive = small, poorly fitted or top-dose-only effect, or another doubt; inactive = no such curve, though single readings can be large; an effect the other way counts as inactive or inconclusive. Unless noted, % is scaled to controls: 0 for no effect and ±100 for the full control effect.
SMILES,12-hLO inh,PNC assembly inh,GLA inh pH 4.5,GLA spleen mod,ALDH1A1 inh,HPGD inh
COc1cc(N)c(Cl)cc1C(=O)N[C@H]1CCN(CCCOc2ccc(F)cc2)C[C@@H]1OC,-3%,/,-19,-7%,14%,-16%
Cc1ccc(N=Cc2sc(O)c3ccccc23)c(C)c1,-19%,-15,5,-5%,13µM*,-12%
CC(C)(C)NS(=O)(=O)c1ccc(OCC(=O)Nc2ccc3c(c2)OCCO3)cc1,-3%,1,-2,-5%,1.8µM*,-5%
Cc1cc(C(=O)CSc2nnnn2-c2ccc(O)cc2)c(C)n1C,/,/,5,-7%,16µM*,/
CCCN1C(=O)c2cc(C(=O)NC3CCCCCC3)ccc2C1O (stereo not given),1%,-22,-4,-1%,16µM*,-6%
Cc1cc(OCC(=O)NC(C)c2ccccc2)ccc1[N+](=O)[O-] (stereo not given),/,/,-6,-4%,25µM*,/
COC(=O)C/C=C\[C@H](C)[C@@H](OC)c1ccccc1Br,/,/,/,-5%[17.5 µM],-4%[13.5 µM],/
Cc1cc(C(=O)CSc2nnc(N)s2)c(C)n1CCc1ccc(Cl)cc1,-13%,16,-2,-4%,-7%,-18%
CCOC(=O)c1c(NC(=O)c2ccc(Cl)cc2)csc1C,-1%,?,7,-9%,1%,-10%
COc1ccc(-c2nnc3sc(CN4C(=O)c5ccccc5C4=O)nn23)cc1,1%,-22,13,-6%,?,-20%
O=C(CSc1nc2ccccc2[nH]1)c1ccc2c(c1)OCO2,-18%,?,2,2%,28µM*,-12%
COCCn1nnnc1C(c1cc2cccc(C)c2[nH]c1=O)N1CCN(c2ccccc2F)CC1 (stereo not given),-3%,8,-4,-3%,16µM*,-17%
Cc1cc2ccccc2nc1SCC(=O)Nc1nc(-c2ccccc2)cs1,15%,?,4,2%,7.9µM*,-9%
N#Cc1c2c(c(-c3ccccc3Cl)[nH]c1=S)CCCC2,/,/,6,-3%,-5%,/
Cn1c(=O)c2[nH]c(CCC(=O)O)nc2n(C)c1=O,-1%[11.4 µM],/,/,/,9%[13.5 µM],-5%
O=C(CCn1c(=O)c2ccccc2n(CC(=O)NCCC2=CCCCC2)c1=O)NCc1ccco1,5%,?,8,-3%,16µM*,-13%
O=C1CC(c2ccccc2)=Nc2ccccc2N1,-1%,-10,9,-10%,?,-10%
Cc1cccc(N2C(=O)CC(Sc3nc(C)cc(C)n3)C2=O)c1 (stereo not given),5%,-15,1,-4%,?,-26%
CC1CCCCC12NC(=S)N(c1ccccc1)N2 (stereo not given),/,/,4,11%,14µM*,/
COc1ccc(-c2cc(C3C4C=CCCC4(C)C(=O)N3Cc3ccccc3)ccc2F)cc1OC (stereo not given),/,/,/,2%,/,/
Cc1cc(O)c(C)c2sc(N)nc12,/,/,/,-3%,/,/
O=c1cc(CSc2nnnn2-c2ccccc2)nc2sccn12,/,/,5,3%,13µM*,/
CC(O)CNCCOc1ccccc1OCc1ccccc1 (stereo not given),/,/,-8,-6%,-9%,/
COC(C(=O)Nc1cccc([N+](=O)[O-])c1)c1ccccc1 (stereo not given),/,/,17,5%,20µM*,/
CC1(C)OC2C[C@](O)(C(N)=O)C[C@H](O)[C@H]2O1 (stereo not given in full),0%,/,6,-2%,6%,0%
SMILES,12-hLO inh,PNC assembly inh,GLA inh pH 4.5,GLA spleen mod,ALDH1A1 inh,HPGD inh
COC(=O)c1ccccc1NC(=O)Cn1c(-c2nonc2N)nc2ccccc21,-4%,-98*,1,-6%,-1%,1%
O=C(Nc1cccc(F)c1)N1CC2(CCN(C(=O)c3cc(C(F)(F)F)cc(C(F)(F)F)c3)CC2)C1,1%,/,/,4%,3%,-17%
CC(C)C(c1nnnn1Cc1ccccc1)N1CCc2ccccc2C1 (stereo not given),-2%,-13,0,4%,10µM*,-16%
COc1ccc(CNC(=O)CN(C(=O)c2ccc(CN3CCOCC3)o2)C2CCCC2)cc1,6%,?,-2,1%,11µM*,-3%
NC(=O)NCCS[C@H]1CCCC[C@@H]1O,3%[11.4 µM],/,/,/,6%[13.5 µM],-1%
COc1ccc(C(=O)C2CCCN(C(=O)c3noc4c3CCCC4)C2)c(C)c1 (stereo not given),/,/,8,-8%,5µM*,/
Cc1cc(C(=O)N/N=C2\CC(=O)CC(C)(C)C2)c(C)n1-c1ccc(F)cc1,-6%,47,-3,-1%,28µM*,-10%
O=C(NCCN1CCCCC1)c1ccc(Cc2nc3ccccc3[nH]2)cc1,-1%,/,/,/,6%,-6%
CC(=O)SC1CC2=CC(=O)CC[C@@]2(C)C2CC[C@@]3(C)[C@@H](CC[C@@]34CCC(=O)O4)C12 (stereo not given in full),-1%,/,-2,4%,3%,-3%
COCCCNC(=S)NNC(=O)C1CC1c1ccc(C(C)(C)C)cc1 (stereo not given),/,/,-5,-2%,7%,/
O=c1c(-c2cccs2)nc2cncnc2n1-c1ccccc1,/,/,/,10%,?,/
Cn1c2ccccc2c2nnc(NN)nc21,/,/,2,2%,/,/
CCCN1C(=O)C(O)(C/C(C)=N/O)c2ccccc21 (stereo not given),-3%,17,1,-17%,14%,0%
CCCCN(C)C(=O)c1sc2ncn(CC)c(=O)c2c1C,-2%,7,-8,16%,0%,16µM*
